“And” between values parts separate entries of the source, which are not always exact repeats. Identical values can stand only once. Results filed as inconclusive are left out. Unmarked numbers belong to inactive results. The source made the active and inactive calls. Calls come from the whole dose curve; as a rule, active = well fitted inhibition curve with a large enough effect; inconclusive = small, poorly fitted or top-dose-only effect; inactive = flat fitted curve, though single readings scatter. *1 amine or outer side, *2 acyl side, *3 side chain or, on linkers, in order; H or OH if unused. Where a SMILES comes first, the peptide text is derived from it. Bridges are numbered along the chain shown (N, C = ends). [ ]: non-standard residue; d: D form. The star is where a group is joined. pTerphenylCO(4''-OnC5H11) = CCCCCOc1ccc(-c2ccc(-c3ccc(C(=O)*)cc3)cc2)cc1; Orn(4R-OH,5R-OH) = O=C([C@H](C[C@@H](O)[C@@H](O)N[*:3])N[*:1])[*:2]; hTyr(3S-OH,4S-OH) = N[C@H](C(=O)O)[C@H](O)[C@@H](O)c1ccc(O)cc1; Pro(3S-OH,4S-Me) = C[C@H]1CN[C@H](C(=O)O)[C@H]1O; Hyp = O=C(O)[C@@H]1C[C@@H](O)CN1
Legend:
Assay in all cases: Cytotoxic Profiling of Annotated Libraries Using Quantitative High-Throughput Screening (AID 1296008); note: nearly all actives have a fitted effect of over 60% in size
Conditions in all cases: Five cell lines viability, CellTiter-Glo ATP luminescence, 48-72 h; max response: hits give low values
CRL-7250 = system: CRL-7250
Procedure, shortened: (§1)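 Cells exposed to compounds for 48 or 72 hr at 37 degrees Celsius. Viability read as ATP-coupled luminescence with CellTiter-Glo after 10 min at room temperature.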

HaCat = system: HaCat
Procedure, shortened: as §1

KB-3-1 = system: KB-3-1
Procedure, shortened: as §1

NIH3T3 = system: NIH3T3
Procedure, shortened: as §1
% is set by controls: 0 for no effect and ±100 for the full control effect; potency is the fitted concentration of half-maximal effect.

For `Cn1cc(C2=C(c3coc4ccccc34)C(=O)NC2=O)c2cc(Br)ccc21`, the max response (CRL-7250) was 2.54%, the max response (HaCat) was 3.32% and the outcome (KB-3-1) was “inactive”. The outcome (NIH3T3) was “inactive”.
`C/C(=C\CO[C@@H]1O[C@H](CO[C@H]2OC[C@](O)(CO)[C@H]2O)[C@@H](O)[C@H](O)[C@H]1O)C(C)(C)O` showed a max response (CRL-7250) of -3.13%, a max response (HaCat) of -2.99% and a max response (KB-3-1) of 2.14%. The max response (NIH3T3) was 3.25%.
`CCn1nc(C2CCN(C(=O)CCO)CC2)nc1-c1cnc(N)c(-c2nnc(C(C)(C)C)o2)n1` was tested, and the max response (CRL-7250) was -9.09%, the Potency (HaCat) was 3.66 µM (active) and the max response (KB-3-1) was 9.1%. For the same compound, the Potency (NIH3T3) was 8.2 µM (active).
`O=C(NCCCc1ccccc1)C1CCC(CNS(=O)(=O)c2cccc3nsnc23)CC1` (stereo unspecified) showed a max response (CRL-7250) of -1.65%, a max response (HaCat) of -4.58% and a max response (KB-3-1) of -11.8%. The max response (NIH3T3) was -18.1%.
With `CCCCCOc1ccc(-c2ccc(-c3ccc(C(=O)N[C@H]4C[C@@H](O)[C@@H](O)NC(=O)[C@@H]5[C@@H](O)[C@@H](C)CN5C(=O)[C@H]([C@@H](C)O)NC(=O)[C@H]([C@H](O)[C@@H](O)c5ccc(O)cc5)NC(=O)[C@@H]5C[C@@H](O)CN5C(=O)[C@H]([C@@H](C)O)NC4=O)cc3)cc2)cc1` ({pTerphenylCO(4''-OnC5H11)}-[Orn(4R-OH,5R-OH)]T[Hyp][hTyr(3S-OH,4S-OH)]T[Pro(3S-OH,4S-Me)]; lactam 1-C) the max response (CRL-7250) was 4.73%, the max response (HaCat) was 3.64% and the outcome (KB-3-1) was “inactive”. The max response (NIH3T3) was -1.62%.
For `Cn1cc(-c2ccc(F)c(C(F)(F)F)c2)nc1C1CCN(c2ncnc3[nH]ncc23)CC1`, the max response (CRL-7250) was -0.425%, the max response (HaCat) was -21.3% and the max response (KB-3-1) was 0.816%. The max response (NIH3T3) was 1.5% and -4.9%.
`CN(C)CC#CCCC(=O)C(O)(c1ccccc1)C1CCC1` (stereo unspecified) was tested, and the max response (CRL-7250) was 4.04%, the max response (HaCat) was 3% and the max response (KB-3-1) was 7.92%. It also gave a max response (NIH3T3) of -1.12%.
`O=C(NCCCNC(=O)c1ccc[nH]c1=O)c1cc(-c2ccccc2)on1` gave a max response (CRL-7250) of -21.2%, a max response (HaCat) of -1.65% and a max response (KB-3-1) of -25.1%. The max response (NIH3T3) was 2.72%.
Work on `CCOC(=O)C1=Cc2ccc(C(F)(F)C(F)(F)F)cc2N=C(N)C1` yielded a max response (CRL-7250) of -15.9%, a max response (HaCat) of -0.757% and a max response (KB-3-1) of -20.4%. It also gave a max response (NIH3T3) of -6.78%.
Compound `CN(C)C(=O)Nc1cccc(-c2ccc(N(C)C)cc2)c1` has a max response (CRL-7250) of -5.4%, a max response (HaCat) of -0.332% and a max response (KB-3-1) of -4.8%. It also gave a max response (NIH3T3) of 3%.
For `CC(C)/C=C1\NC(=O)C(C(C)C)n2c1nc1ccccc1c2=O` (stereo unspecified), the max response (CRL-7250) was 2.92%, the max response (HaCat) was -9.75% and the max response (KB-3-1) was -2.24%. The max response (NIH3T3) was -0.19%.
Compound `C=CCC1=C[C@]2(OC)[C@H](C)[C@@H](c3ccc4c(c3)OCO4)O[C@]2(OC)CC1=O` has a max response (CRL-7250) of -2.76%, a max response (HaCat) of -12.1% and a max response (KB-3-1) of -2.11%. It also gave a max response (NIH3T3) of 1.18%.
With `COc1ccc(CNCc2cccc3ccccc23)cc1` the outcome (CRL-7250) was “inactive”, the max response (HaCat) was -12.6% and the max response (KB-3-1) was 3.07%. For the same compound, the max response (NIH3T3) was -4.32%.
For `C[C@H]1CC[C@@]2(OC1)O[C@H]1CC3C4CC[C@H]5C[C@@H](O)CC[C@]5(C)C4=CC(=O)[C@]3(C)[C@H]1[C@@H]2C` (stereo partly specified), the outcome (CRL-7250) was “inactive”, the max response (HaCat) was -3.38% and the max response (KB-3-1) was 0.81%. For the same compound, the outcome (NIH3T3) was “inactive”.
For `C=C1CCC2[C@](C)(CCC[C@@]2(C)C=O)[C@H]1CC/C(C)=C/CO` (stereo partly specified), the max response (CRL-7250) was 2.68%, the max response (HaCat) was 2.96% and the outcome (KB-3-1) was “inactive”. It also gave a max response (NIH3T3) of 1.76%.
In the case of `COc1ccccc1-c1ccc(-c2cn(C(=O)N3CCCCC3Cc3ccccc3)nn2)cc1` (stereo unspecified), the outcome (CRL-7250) was “inactive”, the max response (HaCat) was -29.9% and the max response (KB-3-1) was 1.87%. For the same compound, the outcome (NIH3T3) was “inactive”.
Work on `CCOc1ccc(-n2c([C@@H](C)N(Cc3cccnc3)C(=O)Cc3ccc(OC(F)(F)F)cc3)nc3ncccc3c2=O)cc1` yielded a max response (CRL-7250) of 0.299%, a max response (HaCat) of -4.53% and a max response (KB-3-1) of 4.98%. For the same compound, the max response (NIH3T3) was -0.198%.
With `CC(C)(C)OC(=O)c1ncn2c1C(C)(C)Nc1ccccc1-2` the outcome (CRL-7250) was “inactive”, the max response (HaCat) was 2.2% and the max response (KB-3-1) was 0.574%. The max response (NIH3T3) was 0.0612%.
Work on `CC(=O)O[C@@H]1C[C@]2(C)[C@@]3(CCC4[C@@]5(C)CC[C@H](O[C@@H]6O[C@H](C(=O)O)[C@@H](O)[C@H](OC7OC(CO)C(O)C(O)[C@H]7O[C@@H]7O[C@@H](C)[C@H](O)[C@@H](O)[C@H]7O[C@@H]7OC[C@](O)(CO)[C@H]7O)[C@H]6OC6OC(CO)C(O)C(O)C6O)C(C)(C)C5CC[C@]42C)OC[C@@]12CCC(C)(C)CC23` (stereo partly specified) yielded a max response (CRL-7250) of -2.03%, a max response (HaCat) of 0.508% and a max response (KB-3-1) of -5.11%. The max response (NIH3T3) was 0.621%.

— PubChem BioAssay (NCATS)
